Experiments:
Assay in all cases: DAPPL (digital affinity profiling via proximity ligation, sequencing); 10 mM Tris-HCl pH 7.5, 50 mM NaCl, 1 mM DTT, 4% glycerol, room temperature, 30 min; GST-TFs on glutathione beads, 16-mer random dsDNA library, 0.1% formaldehyde crosslink after washing; high values mean tight binding
Conditions in all cases: protein: recombinant; tags: N-terminal GST; dsDNA, one strand shown
FLI1 = biological target: T1, FLI1 (Homo sapiens, UniProt Q01543 1-452)
T1 sequence: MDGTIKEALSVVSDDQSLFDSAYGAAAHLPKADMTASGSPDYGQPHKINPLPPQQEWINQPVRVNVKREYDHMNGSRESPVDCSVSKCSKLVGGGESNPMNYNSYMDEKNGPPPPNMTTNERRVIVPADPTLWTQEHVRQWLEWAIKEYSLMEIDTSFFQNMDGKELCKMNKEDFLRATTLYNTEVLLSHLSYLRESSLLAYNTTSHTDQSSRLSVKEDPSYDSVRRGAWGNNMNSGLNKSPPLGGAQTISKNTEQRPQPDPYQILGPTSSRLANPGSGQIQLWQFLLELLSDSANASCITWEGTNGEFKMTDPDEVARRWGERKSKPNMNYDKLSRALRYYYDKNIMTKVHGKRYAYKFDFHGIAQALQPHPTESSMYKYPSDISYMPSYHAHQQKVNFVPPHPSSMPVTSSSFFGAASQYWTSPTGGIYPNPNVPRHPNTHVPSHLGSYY
Method in brief: (§1)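 After expression in yeast as GST fusions, human transcription factors were bound to glutathione beads, DNA-barcoded and mixed with a tag-only sample. The pools were incubated with 200 nmole of a 16-mer random double-stranded DNA library in Tris/NaCl/DTT/glycerol buffer (30 min, room temperature), washed and crosslinked with 0.1% formaldehyde. Proximity ligation with BsaI/T4 ligase ran for 1 h at 37 °C, before PCR amplification and sequencing on an Illumina NextSeq500. Binding signal is a hexamer's read frequency for a factor divided by its frequency for the tag-only sample.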

ELK1 = biological target: T2, ELK1 (Homo sapiens, UniProt P19419 1-428)
T2 sequence: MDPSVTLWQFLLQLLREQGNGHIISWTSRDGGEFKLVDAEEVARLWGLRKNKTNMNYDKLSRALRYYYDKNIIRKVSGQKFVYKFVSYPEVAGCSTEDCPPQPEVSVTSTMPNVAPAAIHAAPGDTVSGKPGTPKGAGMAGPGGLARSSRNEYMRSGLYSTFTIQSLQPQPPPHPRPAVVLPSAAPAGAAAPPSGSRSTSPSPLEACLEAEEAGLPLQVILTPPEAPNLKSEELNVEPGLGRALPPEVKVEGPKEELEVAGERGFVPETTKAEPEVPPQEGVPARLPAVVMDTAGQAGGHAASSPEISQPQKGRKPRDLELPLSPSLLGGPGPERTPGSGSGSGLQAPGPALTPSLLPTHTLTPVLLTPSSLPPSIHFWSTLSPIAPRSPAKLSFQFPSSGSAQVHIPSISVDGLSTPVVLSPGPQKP
Method in brief: as §1

GABPA = biological target: T3, GABPA (Homo sapiens, UniProt Q06546 1-454)
T3 sequence: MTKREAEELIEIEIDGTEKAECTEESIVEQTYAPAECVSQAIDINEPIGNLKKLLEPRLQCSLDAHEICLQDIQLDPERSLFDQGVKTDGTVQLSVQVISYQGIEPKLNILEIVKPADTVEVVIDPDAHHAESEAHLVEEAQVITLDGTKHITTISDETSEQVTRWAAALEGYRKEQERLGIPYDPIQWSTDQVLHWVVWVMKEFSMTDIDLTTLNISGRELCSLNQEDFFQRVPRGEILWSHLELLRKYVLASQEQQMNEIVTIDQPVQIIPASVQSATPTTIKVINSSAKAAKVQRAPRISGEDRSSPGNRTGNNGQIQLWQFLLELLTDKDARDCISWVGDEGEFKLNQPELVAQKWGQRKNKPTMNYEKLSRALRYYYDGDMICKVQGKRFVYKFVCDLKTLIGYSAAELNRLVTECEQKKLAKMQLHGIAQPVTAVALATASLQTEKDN
Method in brief: as §1

ERG = biological target: T4, ERG (Homo sapiens, UniProt P11308 1-479)
T4 sequence: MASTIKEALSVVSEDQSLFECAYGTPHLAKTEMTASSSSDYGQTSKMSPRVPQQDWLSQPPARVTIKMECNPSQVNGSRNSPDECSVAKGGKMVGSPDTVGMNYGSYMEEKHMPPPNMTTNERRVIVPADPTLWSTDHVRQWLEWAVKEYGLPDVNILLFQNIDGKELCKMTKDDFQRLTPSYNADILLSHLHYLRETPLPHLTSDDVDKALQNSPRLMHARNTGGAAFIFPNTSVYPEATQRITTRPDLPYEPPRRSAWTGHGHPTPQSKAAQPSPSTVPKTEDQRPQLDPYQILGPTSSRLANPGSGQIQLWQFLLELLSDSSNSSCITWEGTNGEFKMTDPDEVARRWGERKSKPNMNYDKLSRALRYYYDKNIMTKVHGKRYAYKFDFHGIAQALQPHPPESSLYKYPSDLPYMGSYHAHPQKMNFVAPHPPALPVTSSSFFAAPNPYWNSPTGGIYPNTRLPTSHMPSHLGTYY
Method in brief: as §1

ELF1 = ELF1 (Homo sapiens, UniProt P32519 1-619)
Method in brief: as §1

EHF = biological target: T5, EHF (Homo sapiens, UniProt Q9NZC4 1-300)
T5 sequence: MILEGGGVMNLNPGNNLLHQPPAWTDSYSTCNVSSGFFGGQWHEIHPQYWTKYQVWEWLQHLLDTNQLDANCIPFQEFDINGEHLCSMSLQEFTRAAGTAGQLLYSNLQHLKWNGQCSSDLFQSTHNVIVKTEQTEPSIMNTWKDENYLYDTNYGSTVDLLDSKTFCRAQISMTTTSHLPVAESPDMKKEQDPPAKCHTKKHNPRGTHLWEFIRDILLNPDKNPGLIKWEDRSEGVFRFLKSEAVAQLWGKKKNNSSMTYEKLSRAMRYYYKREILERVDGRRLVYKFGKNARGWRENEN
Method in brief: as §1

SPI1 = SPI1 (Homo sapiens, UniProt P17947 1-270)
Method in brief: as §1

SPIB = SPIB (Homo sapiens, UniProt Q01892 1-262)
Method in brief: as §1

ELK3 = biological target: T6, ELK3 (Homo sapiens, UniProt P41970 1-407)
T6 sequence: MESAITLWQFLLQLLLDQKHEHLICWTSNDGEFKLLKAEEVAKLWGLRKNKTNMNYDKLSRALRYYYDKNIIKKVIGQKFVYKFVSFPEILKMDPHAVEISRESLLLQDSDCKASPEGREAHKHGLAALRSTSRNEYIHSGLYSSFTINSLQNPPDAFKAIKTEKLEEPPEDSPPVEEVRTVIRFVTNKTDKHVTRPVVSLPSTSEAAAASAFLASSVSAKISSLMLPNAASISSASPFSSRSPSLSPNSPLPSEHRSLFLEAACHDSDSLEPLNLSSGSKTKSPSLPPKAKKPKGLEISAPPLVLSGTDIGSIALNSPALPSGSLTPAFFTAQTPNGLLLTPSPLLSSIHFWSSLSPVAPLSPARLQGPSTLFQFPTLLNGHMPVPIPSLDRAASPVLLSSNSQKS
Method in brief: as §1

FEV = biological target: T7, FEV (Homo sapiens, UniProt Q99581 1-238)
T7 sequence: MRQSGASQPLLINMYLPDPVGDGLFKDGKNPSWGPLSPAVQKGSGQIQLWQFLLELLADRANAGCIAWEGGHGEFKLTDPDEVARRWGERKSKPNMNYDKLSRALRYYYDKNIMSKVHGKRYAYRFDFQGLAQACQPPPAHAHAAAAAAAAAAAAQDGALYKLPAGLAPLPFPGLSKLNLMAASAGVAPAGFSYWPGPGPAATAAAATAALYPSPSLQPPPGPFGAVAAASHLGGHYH
Method in brief: as §1

ETV5 = ETV5 (Homo sapiens, UniProt P41161 1-510)
Method in brief: as §1

SPIC = biological target: T8, SPIC (Homo sapiens, UniProt Q8N5J4 1-248)
T8 sequence: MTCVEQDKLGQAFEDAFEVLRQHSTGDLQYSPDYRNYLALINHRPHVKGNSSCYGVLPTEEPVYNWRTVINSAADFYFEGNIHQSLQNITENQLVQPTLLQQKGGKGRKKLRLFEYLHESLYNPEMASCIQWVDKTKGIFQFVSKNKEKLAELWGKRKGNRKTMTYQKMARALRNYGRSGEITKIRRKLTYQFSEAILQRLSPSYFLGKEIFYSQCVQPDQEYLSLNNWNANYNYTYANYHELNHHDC
Method in brief: as §1

ELF4 = ELF4 (Homo sapiens, UniProt Q99607 1-663)
Method in brief: as §1

ELK4 = biological target: T9, ELK4 (Homo sapiens, UniProt P28324-2 1-405)
T9 sequence: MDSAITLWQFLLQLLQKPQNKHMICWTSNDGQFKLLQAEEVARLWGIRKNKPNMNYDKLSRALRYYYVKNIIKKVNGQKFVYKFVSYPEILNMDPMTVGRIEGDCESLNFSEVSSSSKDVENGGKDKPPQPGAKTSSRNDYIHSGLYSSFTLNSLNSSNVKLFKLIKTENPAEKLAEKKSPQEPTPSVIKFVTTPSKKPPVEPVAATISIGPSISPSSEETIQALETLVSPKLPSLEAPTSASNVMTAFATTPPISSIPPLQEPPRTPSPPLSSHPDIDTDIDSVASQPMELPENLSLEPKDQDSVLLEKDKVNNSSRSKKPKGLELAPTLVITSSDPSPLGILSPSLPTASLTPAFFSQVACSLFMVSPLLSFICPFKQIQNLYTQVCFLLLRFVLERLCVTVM
Method in brief: as §1

ETV2 = biological target: T10, ETV2 (Homo sapiens, UniProt O00321 1-342)
T10 sequence: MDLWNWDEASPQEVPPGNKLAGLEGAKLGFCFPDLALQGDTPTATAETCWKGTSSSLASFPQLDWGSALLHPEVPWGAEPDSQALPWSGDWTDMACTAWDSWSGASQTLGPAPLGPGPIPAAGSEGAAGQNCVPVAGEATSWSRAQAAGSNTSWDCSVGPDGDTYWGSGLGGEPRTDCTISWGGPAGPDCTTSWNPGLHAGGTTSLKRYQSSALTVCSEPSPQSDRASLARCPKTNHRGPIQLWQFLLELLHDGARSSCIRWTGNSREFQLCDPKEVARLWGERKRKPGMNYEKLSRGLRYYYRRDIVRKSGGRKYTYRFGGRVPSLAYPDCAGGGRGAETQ
Method in brief: as §1

ELF3 = biological target: T11, ELF3 (Homo sapiens, UniProt P78545 1-371)
T11 sequence: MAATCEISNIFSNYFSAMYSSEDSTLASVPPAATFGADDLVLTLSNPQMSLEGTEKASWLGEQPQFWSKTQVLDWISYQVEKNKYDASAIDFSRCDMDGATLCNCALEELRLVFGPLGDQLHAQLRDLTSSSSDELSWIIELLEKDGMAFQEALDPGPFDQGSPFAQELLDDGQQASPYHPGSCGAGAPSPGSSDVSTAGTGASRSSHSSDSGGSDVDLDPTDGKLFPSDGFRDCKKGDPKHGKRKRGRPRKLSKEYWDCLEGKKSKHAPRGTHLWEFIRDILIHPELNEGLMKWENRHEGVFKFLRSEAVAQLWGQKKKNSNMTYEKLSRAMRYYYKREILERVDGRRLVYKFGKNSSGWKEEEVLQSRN
Method in brief: as §1

ETV1 = ETV1 (Homo sapiens, UniProt P50549 1-477)
Method in brief: as §1

Sequence of ELF1 (P32519 whole entry): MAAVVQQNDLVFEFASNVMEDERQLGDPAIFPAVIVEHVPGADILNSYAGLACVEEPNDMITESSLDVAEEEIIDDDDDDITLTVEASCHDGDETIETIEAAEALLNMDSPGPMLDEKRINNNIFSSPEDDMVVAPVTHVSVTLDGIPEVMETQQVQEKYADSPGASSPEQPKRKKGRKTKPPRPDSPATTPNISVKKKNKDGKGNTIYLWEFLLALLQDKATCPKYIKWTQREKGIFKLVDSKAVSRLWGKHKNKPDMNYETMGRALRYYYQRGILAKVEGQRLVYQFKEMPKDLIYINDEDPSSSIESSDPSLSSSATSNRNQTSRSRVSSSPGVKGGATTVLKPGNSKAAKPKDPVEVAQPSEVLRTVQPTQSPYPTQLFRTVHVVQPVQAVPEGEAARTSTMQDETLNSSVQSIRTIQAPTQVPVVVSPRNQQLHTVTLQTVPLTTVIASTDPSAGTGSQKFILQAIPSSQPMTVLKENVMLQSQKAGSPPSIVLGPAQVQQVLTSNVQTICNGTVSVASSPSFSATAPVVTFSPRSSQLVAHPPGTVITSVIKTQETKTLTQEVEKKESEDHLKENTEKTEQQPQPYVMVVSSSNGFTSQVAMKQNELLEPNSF
Sequence of SPIB (Q01892 whole entry): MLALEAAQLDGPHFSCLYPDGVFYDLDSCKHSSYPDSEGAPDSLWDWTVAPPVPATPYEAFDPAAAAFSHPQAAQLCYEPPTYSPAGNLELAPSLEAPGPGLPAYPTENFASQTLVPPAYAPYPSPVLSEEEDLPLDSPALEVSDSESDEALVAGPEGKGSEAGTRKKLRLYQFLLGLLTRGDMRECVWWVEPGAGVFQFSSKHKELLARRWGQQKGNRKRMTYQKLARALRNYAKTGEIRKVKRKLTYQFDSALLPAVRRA
Sequence of ETV1 (P50549 whole entry): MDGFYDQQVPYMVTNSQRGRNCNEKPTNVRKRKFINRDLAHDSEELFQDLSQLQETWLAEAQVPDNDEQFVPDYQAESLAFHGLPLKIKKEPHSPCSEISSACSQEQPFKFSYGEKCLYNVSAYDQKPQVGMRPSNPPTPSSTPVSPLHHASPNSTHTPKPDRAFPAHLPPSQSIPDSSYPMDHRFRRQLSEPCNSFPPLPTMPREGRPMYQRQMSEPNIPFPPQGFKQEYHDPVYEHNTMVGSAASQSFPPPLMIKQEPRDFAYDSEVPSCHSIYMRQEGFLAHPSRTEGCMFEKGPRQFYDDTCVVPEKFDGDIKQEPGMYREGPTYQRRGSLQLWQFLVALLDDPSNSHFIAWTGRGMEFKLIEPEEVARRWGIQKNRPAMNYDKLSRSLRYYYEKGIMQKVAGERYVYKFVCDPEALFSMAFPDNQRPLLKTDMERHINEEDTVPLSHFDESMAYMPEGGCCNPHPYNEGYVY
Sequence of ELF4 (Q99607 whole entry): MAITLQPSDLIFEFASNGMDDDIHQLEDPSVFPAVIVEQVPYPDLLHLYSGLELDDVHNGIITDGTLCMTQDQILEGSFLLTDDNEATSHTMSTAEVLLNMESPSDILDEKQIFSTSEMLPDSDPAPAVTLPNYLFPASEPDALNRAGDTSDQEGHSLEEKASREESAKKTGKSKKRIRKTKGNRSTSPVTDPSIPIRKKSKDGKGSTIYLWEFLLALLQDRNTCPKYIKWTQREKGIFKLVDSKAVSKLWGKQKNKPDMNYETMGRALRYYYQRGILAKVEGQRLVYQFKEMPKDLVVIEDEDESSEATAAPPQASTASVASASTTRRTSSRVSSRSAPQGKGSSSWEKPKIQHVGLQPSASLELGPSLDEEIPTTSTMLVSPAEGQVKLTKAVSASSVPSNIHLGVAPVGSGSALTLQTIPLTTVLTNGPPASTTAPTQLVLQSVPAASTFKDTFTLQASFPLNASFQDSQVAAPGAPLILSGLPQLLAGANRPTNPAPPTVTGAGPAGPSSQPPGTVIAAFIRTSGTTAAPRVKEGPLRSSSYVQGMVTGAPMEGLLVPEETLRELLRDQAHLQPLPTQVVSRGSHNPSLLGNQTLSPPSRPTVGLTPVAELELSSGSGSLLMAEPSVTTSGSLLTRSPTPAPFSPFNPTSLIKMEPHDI
Sequence of ETV5 (P41161 whole entry): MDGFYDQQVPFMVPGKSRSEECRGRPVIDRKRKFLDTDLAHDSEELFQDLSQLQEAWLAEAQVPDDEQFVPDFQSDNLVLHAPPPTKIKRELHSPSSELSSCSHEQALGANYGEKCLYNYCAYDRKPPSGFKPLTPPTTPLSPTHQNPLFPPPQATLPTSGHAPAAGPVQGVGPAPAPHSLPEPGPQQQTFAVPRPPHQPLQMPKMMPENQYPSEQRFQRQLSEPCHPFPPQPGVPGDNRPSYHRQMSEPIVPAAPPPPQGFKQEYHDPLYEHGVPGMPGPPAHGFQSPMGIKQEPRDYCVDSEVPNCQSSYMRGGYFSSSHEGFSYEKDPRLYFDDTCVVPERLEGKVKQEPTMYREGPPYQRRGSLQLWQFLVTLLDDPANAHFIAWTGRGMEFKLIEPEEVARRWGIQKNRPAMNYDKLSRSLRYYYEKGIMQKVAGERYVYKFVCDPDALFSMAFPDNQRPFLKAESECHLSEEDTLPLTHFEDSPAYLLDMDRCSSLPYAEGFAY

In the case of CACTCA, the binding signal (FLI1) is reported as 1.06 fold enrichment (6-mer frequency, TF over GST control), the binding signal (ELK1) is reported as 1.17 fold enrichment (6-mer frequency, TF over GST control) and the binding signal (GABPA) is reported as 1.25 fold enrichment (6-mer frequency, TF over GST control). The binding signal (ERG) was 1.16 fold enrichment (6-mer frequency, TF over GST control), the binding signal (ELF1) was 1.24 fold enrichment (6-mer frequency, TF over GST control) and the binding signal (EHF) was 1.19 fold enrichment (6-mer frequency, TF over GST control). The binding signal (SPI1) was 1.08 fold enrichment (6-mer frequency, TF over GST control), the binding signal (SPIB) was 1.21 fold enrichment (6-mer frequency, TF over GST control) and the binding signal (ELK3) was 1.19 fold enrichment (6-mer frequency, TF over GST control). The binding signal (FEV) was 1.16 fold enrichment (6-mer frequency, TF over GST control), the binding signal (ETV5) was 1.09 fold enrichment (6-mer frequency, TF over GST control) and the binding signal (SPIC) was 1.3 fold enrichment (6-mer frequency, TF over GST control). The binding signal (ELF4) was 1.18 fold enrichment (6-mer frequency, TF over GST control), the binding signal (ELK4) was 1.17 fold enrichment (6-mer frequency, TF over GST control) and the binding signal (ETV2) was 1.27 fold enrichment (6-mer frequency, TF over GST control). The binding signal (ELF3) was 1.17 fold enrichment (6-mer frequency, TF over GST control) and the binding signal (ETV1) was 1.1 fold enrichment (6-mer frequency, TF over GST control).

Reference: paper PMC7862700, “An all-to-all approach to the identification of sequence-specific readers for epigenetic DNA modifications on cytosine”
